# Results from ChEMBL document CHEMBL4808148, “HDAC6 screening dataset using tau-based substrate in an enzymatic assay yields selective inhibitors and activators” (2021).
# The whole screen tested about 5,600 compounds, of which about 390 (7%) showed an effect of 50% or more. This is one part of a sample in which strong results are shown more often than they occur. Non-standard residues stand in square brackets, D forms with d. Residues, ends and D or L forms follow the SMILES beside them.
# Molecular target: T1, Protein deacetylase HDAC6 (Homo sapiens) (UniProt Q9UBN7)
# T1 sequence (whole entry): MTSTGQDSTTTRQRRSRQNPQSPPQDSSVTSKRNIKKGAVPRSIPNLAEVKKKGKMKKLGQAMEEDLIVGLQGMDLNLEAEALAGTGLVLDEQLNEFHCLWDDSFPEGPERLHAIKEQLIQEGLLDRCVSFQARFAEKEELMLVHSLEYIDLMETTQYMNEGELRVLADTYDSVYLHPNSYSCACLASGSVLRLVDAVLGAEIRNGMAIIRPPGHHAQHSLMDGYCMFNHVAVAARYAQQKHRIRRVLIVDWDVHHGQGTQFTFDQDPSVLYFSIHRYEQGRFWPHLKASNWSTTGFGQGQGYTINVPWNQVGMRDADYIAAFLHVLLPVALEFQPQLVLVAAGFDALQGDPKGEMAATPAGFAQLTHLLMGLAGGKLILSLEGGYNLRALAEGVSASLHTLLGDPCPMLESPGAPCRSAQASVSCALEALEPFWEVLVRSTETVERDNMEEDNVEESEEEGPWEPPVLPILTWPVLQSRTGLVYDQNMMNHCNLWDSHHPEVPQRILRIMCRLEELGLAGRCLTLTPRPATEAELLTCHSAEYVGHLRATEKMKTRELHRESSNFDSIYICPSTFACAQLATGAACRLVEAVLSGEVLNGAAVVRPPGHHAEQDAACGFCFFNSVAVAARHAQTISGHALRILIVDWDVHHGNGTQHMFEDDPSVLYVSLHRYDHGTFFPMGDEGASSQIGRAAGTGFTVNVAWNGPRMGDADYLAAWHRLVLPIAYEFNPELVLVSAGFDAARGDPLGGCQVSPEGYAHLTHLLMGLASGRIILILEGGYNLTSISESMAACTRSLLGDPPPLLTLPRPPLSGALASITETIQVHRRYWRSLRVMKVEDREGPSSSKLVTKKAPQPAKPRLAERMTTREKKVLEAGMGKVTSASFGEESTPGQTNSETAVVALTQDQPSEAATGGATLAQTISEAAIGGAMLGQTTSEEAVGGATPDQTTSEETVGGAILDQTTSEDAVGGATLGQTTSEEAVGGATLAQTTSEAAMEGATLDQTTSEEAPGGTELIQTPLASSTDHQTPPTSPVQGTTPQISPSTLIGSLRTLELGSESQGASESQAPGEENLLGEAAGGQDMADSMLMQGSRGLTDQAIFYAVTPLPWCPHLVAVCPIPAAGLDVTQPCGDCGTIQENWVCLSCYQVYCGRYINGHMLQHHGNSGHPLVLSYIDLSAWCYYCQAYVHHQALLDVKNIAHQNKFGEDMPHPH
# Details: at 10 µM
row,Compound,inhibition [%]
1,CC(C)=CCC[C@](C)(O)[C@@H]1CC=C(C)CC1,18.6
2,C[C@@H](c1nc(-c2ccc(C#N)cc2)cs1)[C@](O)(Cn1cncn1)c1cc(F)ccc1F,13.7
3,CC(C)(C)c1cc(C(=O)/C=C/c2ccc(C(=O)O)cc2)cc(C(C)(C)C)c1,35.2
4,Nc1nccc2c1ncn2[C@@H]1O[C@H](CO)C(O)C1O (stereo partly specified),11
5,COc1ccc(S(=O)(=O)N2c3ccc(Cl)cc3[C@](O)(c3ccccc3Cl)[C@@H]2C(=O)N2CCC[C@H]2C(N)=O)cc1OC,-7.22
6,COc1cc(/C=C/c2ccc(OC)cc2OC)cc(OC)c1,86.2
7,O=C(c1c2ccccc2cc2ccccc12)N1CCC(N2CCC[C@@H](C(=O)N3CCOCC3)C2)CC1,16
8,O=C(O)CC(O)C(=O)O (stereo unspecified),3.05
9,CCCCCCCCCCCCCCCC(=O)N[C@@H](CCC(=O)NCCCC[C@H](NC(=O)[C@H](C)NC(=O)[C@H](C)NC(=O)[C@H](CCC(N)=O)NC(=O)CNC(=O)[C@H](CCC(=O)O)NC(=O)[C@H](CC(C)C)NC(=O)[C@H](Cc1ccc(O)cc1)NC(=O)[C@H](CO)NC(=O)[C@H](CO)NC(=O)[C@@H](NC(=O)[C@H](CC(=O)O)NC(=O)[C@H](CO)NC(=O)[C@@H](NC(=O)[C@H](Cc1ccccc1)NC(=O)[C@@H](NC(=O)CNC(=O)[C@H](CCC(=O)O)NC(=O)[C@H](C)NC(=O)[C@@H](N)Cc1cnc[nH]1)[C@@H](C)O)[C@@H](C)O)C(C)C)C(=O)N[C@@H](CCC(=O)O)C(=O)N[C@@H](Cc1ccccc1)C(=O)N[C@H](C(=O)N[C@@H](C)C(=O)N[C@@H](Cc1c[nH]c2ccccc12)C(=O)N[C@@H](CC(C)C)C(=O)N[C@H](C(=O)N[C@@H](CCCNC(=N)N)C(=O)NCC(=O)N[C@@H](CCCNC(=N)N)C(=O)NCC(=O)O)C(C)C)[C@@H](C)CC)C(=O)O,102
10,CC(=O)NCC(=O)N[C@H](CCC(=O)O)C(=O)O (Ac-Gly-[dE]-OH),1.3
11,CCC(=O)OCC(=O)C1(OC(=O)CC)C(C)CC2C3CCC4=CC(=O)C=CC4(C)C3(Cl)C(O)CC21C (stereo unspecified),5.48
12,CN1CCN(c2ccc3nc(-c4c(N)c5c(F)cccc5[nH]c4=O)[nH]c3c2)CC1,86.8
13,Cc1ccc(O)c(/N=N/c2ccccc2)n1,102
14,O=C(NCc1ccc2c(c1)OCO2)c1c(Cl)cccc1Cl,76.1
15,Nc1nc2c(ccc3ccccc32)s1,67.3
16,O=C(Nc1cc2cc[nH]c2cn1)c1ccccc1,105
17,NCCNS(=O)(=O)c1ccc(Cl)c2ccncc12,8.69
18,CCOc1ccccc1OCC1CNCCO1 (stereo unspecified),-0.93
19,COC1=C(OC)C(=O)C(C/C=C(\C)CC/C=C(\C)CC/C=C(\C)CC/C=C(\C)CC/C=C(\C)CC/C=C(\C)CC/C=C(\C)CC/C=C(\C)CC/C=C(\C)CCC=C(C)C)=C(C)C1=O,4.15
20,COc1cc(C)c2c(Oc3cccc(C(F)(F)F)c3)c(OC)cc(NC(C)CCCN)c2n1 (stereo unspecified),19.9
21,CCCC(=O)OCOC(=O)C1=C(C)NC(C)=C(C(=O)OC)C1c1cccc(Cl)c1Cl (stereo unspecified),44.1
22,COc1ccc(F)c(F)c1C(=O)c1cnc(NC2CCN(S(C)(=O)=O)CC2)nc1N,-5.57
23,Fc1ccc(Cn2c(NC3CCNCC3)nc3ccccc32)cc1,6.44
24,COc1cc(N2CCC(N(C)C)CC2)ccc1Nc1ncc(Cl)c(Nc2ccccc2P(C)(C)=O)n1,3.02
25,CNC(=O)c1c(C)oc2cc(Oc3ncnc4cc(OC)c(OC)cc34)ccc12,-6.42
26,CC(C)C[C@H](NC(=O)N1CCCCCC1)C(=O)N[C@H](Cc1cn(C)c2ccccc12)C(=O)N[C@H](Cc1ccccn1)C(=O)O,-8.82

row,Compound,inhibition [%]
1,Cc1cccc(/C=N/Nc2cc(N3CCOCC3)nc(OCCc3ccccn3)n2)c1,1.14
2,O=C(O)Cc1ccc(-c2ccccc2)cc1,10.6
3,COc1ccc(-n2c(C)c([N+](=O)[O-])c3ccc(O)cc32)cc1,12.7
4,O=C(O)c1ccc2nc(-c3cc(Cl)cc(Cl)c3)oc2c1,76.5
5,N=C(N)S/C=C\C(=O)O,6.84
6,CCC(CC)(NC(=O)C(C)C)C(=O)N[C@@H](CCCNC(=N)N)C(=O)NC1(C(=O)NC(c2ccc(F)cc2)c2ccc(F)cc2)CCCC1,22
7,CC(O)(C(=O)Nc1ccc(S(=O)(=O)c2ccccc2)cc1)C(F)(F)F (stereo unspecified),8.38
8,Nc1ncnc2c1c(COc1cccc(Cl)c1)nn2C1CCOCC1,-8.17
9,CN(C)CC/C=C1/c2ccccc2COc2ccc(CC(=O)O)cc21,2.79
10,C[C@H]1[C@H](C)CC[C@]2(C(=O)O)CC[C@]3(C)C(=CC[C@@H]4[C@@]5(C)C[C@@H](O)[C@H](O)C(C)(C)[C@@H]5CC[C@]43C)[C@H]12,-2.75
11,CC(C)(O)c1coc(S(=O)(=O)NC(=O)Nc2c3c(cc4c2CCC4)CCC3)c1,-9.36
12,O=C1c2ccccc2-c2n[nH]c3cccc1c23,88.8
13,COc1cc(/C=C(\C#N)C(N)=O)cc(CSc2nc3ccccc3s2)c1O,17.9
14,O=C(N[C@@H](Cc1c[nH]c2ccccc12)C(=O)O)c1ccc(Cl)cc1,21.4
15,Nc1c2c(nc3c1CCC3)CCCC2,13
16,Nc1ccc(C(=O)Oc2ccccc2)c(O)c1,108
17,O=S(=O)(c1cccc2c(O)nccc12)N1CCCNCC1,9.53
18,CC1CS(=O)(=O)CCN1/N=C/c1ccc([N+](=O)[O-])o1 (stereo unspecified),-9.63
19,CC(C)Cc1ccc(C(C)C(=O)NO)cc1 (stereo unspecified),49.7
20,CCCC(=O)C1(c2ccccc2)CCN(C(=O)[C@@H](Cc2ccc(OC)cc2)NC(=O)[C@@H](N)Cc2cncn2C)CC1,4.5
21,O=C(Cc1ccc(-c2ccc(OCCN3CCOCC3)cc2)cn1)NCc1ccccc1,9.75
22,COc1cc(C(=S)N2CCOCC2)cc(OC)c1OC,14.8
23,O=C(O)/C=C/c1ccc(-c2ccc(O)c(C34CC5CC(CC(C5)C3)C4)c2)cc1,30.5
24,CN1CC(=O)N=C1NC(=O)Nc1cccc(Cl)c1,89.3
25,Cc1cc(OCCN2CCOCC2)nn1-c1ccc2ccccc2c1,10.2
